In PubChem BioAssay AID1619 (SRMLSC, 2009):
Screen size: about 220,000 compounds; about 830 (0.38%) were called active. A selection follows. Results with a measured potency or affinity are listed apart. Unmarked numbers belong to inactive results.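 How the source made its calls: active means compound inhibiting the enzyme by more than half at any dose during confirmatory dose-response retesting; inconclusive means strong single-dose inhibitors picked by rank but not retested; inactive means the rest.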

What follows are molecules tested against Leucine aminopeptidase (Plasmodium falciparum (isolate 3D7)) (UniProt Q8IL11) (assay: P. falciparum M17LAP inhibitors, primary screen, biochemical, fluorogenic H-Leu-NHMec substrate, 1536-well (AID 1619;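 further: plate controls were full reaction with DMSO carrier for no effect and no enzyme background for full effect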)). Details: recombinant M17LAP, H-Leu-NHMec fluorogenic kinetic assay; at 30 µM; stronger effect = higher value.
Leucine aminopeptidase (Plasmodium falciparum (isolate 3D7)), sequence (Q8IL11 whole entry, looked up): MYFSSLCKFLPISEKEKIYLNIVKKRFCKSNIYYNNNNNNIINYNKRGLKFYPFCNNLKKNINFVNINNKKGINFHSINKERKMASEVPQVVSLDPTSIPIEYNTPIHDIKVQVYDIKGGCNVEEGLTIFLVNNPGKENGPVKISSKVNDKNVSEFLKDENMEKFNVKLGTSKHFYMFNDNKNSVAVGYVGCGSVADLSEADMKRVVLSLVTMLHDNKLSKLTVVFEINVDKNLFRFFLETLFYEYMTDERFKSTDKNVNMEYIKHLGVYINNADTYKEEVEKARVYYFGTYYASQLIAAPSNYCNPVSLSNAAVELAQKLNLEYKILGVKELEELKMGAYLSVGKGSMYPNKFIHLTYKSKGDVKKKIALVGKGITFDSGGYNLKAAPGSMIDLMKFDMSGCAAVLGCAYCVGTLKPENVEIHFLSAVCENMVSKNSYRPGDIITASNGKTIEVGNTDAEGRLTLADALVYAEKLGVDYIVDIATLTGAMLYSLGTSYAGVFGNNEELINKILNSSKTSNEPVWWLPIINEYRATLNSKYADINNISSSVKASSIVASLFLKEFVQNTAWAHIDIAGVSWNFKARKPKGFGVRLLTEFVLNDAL

Compound	inhibition [%]
CNC(=S)Nc1cccc(Cl)c1C	0.94
CCn1c(Cc2ccccc2)nnc1SCc1ccc([N+](=O)[O-])cc1	-12
Oc1[nH]c2ccccc2c1N=Nc1ccccc1	7.84
Oc1[nH]c2ccccc2c1N=Nc1ccc(F)cc1	26.1
CC(=O)c1cccc(N=Nc2c(C)[nH]c3ccccc23)c1	-8.29
Cc1[nH]c2ccccc2c1N=Nc1cc(C(=O)O)cc(C(=O)O)c1	21.5
COc1cccc(CNC(=O)CCC2CCCN(Cc3cc4ccccc4o3)C2)c1 (stereo unspecified)	-1.88
Cc1nnc(SCc2cc(=O)[nH]c(=S)[nH]2)s1	27.4
O=c1cc(Cc2ccccc2)[nH]c(=S)[nH]1	0.4
O=C(NC1CCS(=O)(=O)C1)c1cn(-c2ccccc2)nc1-c1ccccc1 (stereo unspecified)	-4.23
Cc1cc(C)nc(N2CCCC(C(=O)NC(C)CCc3ccco3)C2)n1 (stereo unspecified)	2.6
CC(OC(=O)CCCc1nc2ccccc2s1)C(=O)NC(N)=O (stereo unspecified)	-1.53
Cc1ccccc1S(=O)(=O)c1cc(C#N)c(=O)[nH]c1N	-8.15
COc1ccc(N(CC(=O)NCc2ccccc2)S(=O)(=O)c2c(C)noc2C)cc1	-3.73
CCOc1ccc(NC(=S)NCc2nc3ccccc3[nH]2)cc1	-5.56
O=C(O)CC1S/C(=N/N=C/c2ccc(-c3ccc(Cl)cc3[N+](=O)[O-])o2)NC1=O (stereo unspecified)	31.2
Cc1ccc(-c2ccc(/C=N/N3C(=O)C4C5C=CC(CC5)C4C3=O)o2)c([N+](=O)[O-])c1 (stereo unspecified)	5.1
COc1cc(-c2cc(C(=O)Nc3nc4ccccc4s3)c3ccccc3n2)cc(OC)c1OC	4.34
c1ccc(CN2c3ccccc3-c3nc4ccccc4n3C2c2ccccn2)cc1 (stereo unspecified)	1.51
COCCOC(=O)C1=C(C)NC(=O)NC1/C=C/c1ccccc1 (stereo unspecified)	0.26
Cc1cc(C)c(/C=C(\C#N)S(=O)(=O)c2ccccc2)[nH]1	-7.74
N#C/C(=C/c1ccc(F)cc1)S(=O)(=O)c1ccccc1	-4.38
CC1=CC2=NC(=O)/C(=C\c3cccn3CCOc3ccccc3)C(=N)N2O1	8.69
COc1cccc(OCCn2cccc2/C=C2/C(=N)N3OC(C)=CC3=NC2=O)c1	0.81

Compound	inhibition [%]
Cc1nn(-c2ccccc2)c(C)c1C(=O)NCc1ccc(F)cc1	-15.7
FC(F)(F)c1cnc(-c2cnc(-c3cccnc3)nc2)c(Cl)c1	1.19
c1coc(-c2nc(-c3ccco3)c(-c3ccco3)nc2-c2ccco2)c1	48.1
c1coc(-c2ncc[nH]2)c1	-2.51
COc1ccc(/C=N/N2CCN(c3ccncc3S(=O)(=O)N3CCCCC3)CC2)cc1	0
Cc1cc(C(=O)COC(=O)c2cccnc2Cl)c(C)n1-c1c(C)n(C)n(-c2ccccc2)c1=O	10.5
Cc1cc(C(=O)OCC(N)=O)c(C)n1-c1ccccc1	3.65
CCOc1ncccc1C(=O)OCC(=O)c1cc(C)n(Cc2ccco2)c1C	6.52
CCCn1c(C)cc(C(=O)COC(=O)c2nccnc2N)c1C	6.47
COc1ccc(Nc2nc(N)nc(CN3CCC(Cc4ccccc4)CC3)n2)cc1	-2.44
CCOC(=O)CC(=O)CSc1n[nH]c(=O)[nH]c1=O	-5.31
C=CCn1c(SCC(=O)c2ccc(O)c(O)c2)nnc1-c1cccnc1	22.5
CCn1c(SCC(=O)O)nnc1-c1ccccc1OC	-7.5
CCn1c(SCC(=O)C(C)(C)C)nnc1-c1ccccc1OC	6.79
C=CCn1c(SCC(=O)c2ccc(OC)cc2)nnc1-c1cc2cccc(OC)c2o1	3.95
CCC(=O)Nc1ccc(C(=O)NNC(=O)C(c2ccccc2)c2ccccc2)cc1	5.41
O=C(CNC(=O)c1ccc([N+](=O)[O-])cc1)N/N=C\c1ccc(OC(=O)c2ccccc2)cc1	-2.63
COc1ccc(S(=O)(=O)NCCc2ccccc2)cc1	-1.2
Cc1nn(C)cc1/C=N/NC(=O)Cn1cncn1	0.36
C=CCN1C(=O)CC(C(=O)NC)SC1=Nc1ccc(C(=O)OCC)cc1 (stereo unspecified)	4.4
CC(=O)Nc1c(C(=O)N2CCN(c3ccccn3)CC2)cnn1-c1ccc(C)cc1	11
CC1=CC(C)C2C(=O)N(O)C(=O)C2C1 (stereo unspecified)	1.69
CN(c1ccc(F)cc1)S(=O)(=O)c1ccc(Cl)c(C(=O)OCC(=O)NCc2ccco2)c1	4.4
COc1ccc(S(=O)(=O)/N=C2/NC(=O)/C(=C\c3ccco3)S2)cc1	22.2

Compound	inhibition [%]
COc1ccc(Nc2nc3ccccc3nc2NS(=O)(=O)c2cccs2)cc1	9.26
NC1=NC(=O)/C(=C\c2ccco2)S1	25.9
COc1ccc(NS(=O)(=O)c2cccs2)c(OC)c1	-8.72
O=C1CN(C(=O)CCN2CCOCC2)C(c2ccccc2)c2cc(Br)ccc2N1 (stereo unspecified)	8.27
Cc1cc(/C=C2/C(=O)NN(c3ccccc3)C2=O)c(C)n1-c1ccc(O)cc1	-3.4
Cc1cc(C=O)c(C)n1-c1ccc(Cl)c(C(=O)O)c1	14.1
CCCC(C)c1nnc(NC(=O)C(=O)OCC)s1 (stereo unspecified)	2.47
O=C(NNS(=O)(=O)c1ccccc1)c1cccnc1	1.34
O=C(NC(=S)NNS(=O)(=O)c1ccccc1)c1ccc([N+](=O)[O-])cc1	21.4
O=C(NNC(=S)NC(=O)c1ccccc1[N+](=O)[O-])c1ccccc1[N+](=O)[O-]	51.9
O=C(NC(=S)NNS(=O)(=O)c1ccc(Cl)cc1)c1cccnc1	20
CCOC(=O)C1C(=O)C=C(Nc2ccccc2F)CC1c1ccccc1 (stereo unspecified)	10.8
CCOC(=O)C(C(=O)OCC)N(C#N)c1nc(OC)nc(N(C)C)n1	3.46
O=Cc1cccc(Oc2ncccn2)c1	3.35
CCOC(=O)N1CCC(Nc2c(NCCCN(CC)CC)c(=O)c2=O)CC1	-6.21
O=C1CCC(=O)N1c1cccc(OS(=O)(=O)c2ccccc2)c1	10.4
Cc1cc(C(F)(F)F)n2nc(-c3cnn(C)c3C(F)(F)F)c(Br)c2n1	4.73
O=C(Cc1ccccc1)N[C@@H](Cc1ccc(O)cc1)C(=O)O	7.55
COC(=O)[C@H](Cc1ccccc1)NC(=O)NCc1cccs1	7.7
O=C(NCc1ccccc1)N[C@@H](Cc1ccccc1)C(=O)O	27.9
NS(=O)(=O)c1ccc(NC(=O)N[C@@H](Cc2ccccc2)C(=O)O)cc1	9.55
COc1ccccc1Nc1nc2ccc(C)cc2cc1C#N	5.31
COc1ccc(N2CCN(c3nc4ccccc4n3CC(=O)c3ccccc3)CC2)cc1	12.7
O=C1CS/C(=C/C(=O)c2cccc(Cl)c2)N1	16

Compound	inhibition [%]
Cc1ccc(S(=O)(=O)/C=C2\NC(=O)CS2)cc1	34.6
O=C(O)c1ccc(/C=N/NC(=O)c2cc(-c3cccs3)nc3ccccc23)cc1	-43.1
CC1CCC(N2CCN(c3ncccn3)CC2)CC1 (stereo unspecified)	1.15
Cc1ccc(-c2cc(-c3ccccc3C)[nH]n2)c(O)c1	9.91
Cc1ccc(O)c(-c2cc(-c3ccccc3C)[nH]n2)c1	-1.23
Cc1ccc(NC(=O)CSC2=C(C#N)C(c3ccco3)C3=C(CC(C)(C)CC3=O)N2)cc1 (stereo unspecified)	1.21
C=C(C)C(=O)Oc1ccc(N2C(=O)CCC2=O)cc1	15.3
O=C(CSc1nc2ccccc2c(=O)n1CCCN1CCOCC1)Nc1cccc(S(=O)(=O)N2CCCCCC2)c1	-0.76
CCOc1ccccc1NC(=O)N1CCN(S(C)(=O)=O)CC1	-3.49
CCn1cc(CNC(=O)/C=C/c2cnn(C)c2)c(C)n1	-7.7
Nc1cc(-c2cccc([N+](=O)[O-])c2)[nH]n1	10.1
O=c1cc(O)c(-c2ccc(Cl)c(Cl)c2)c(Cl)[nH]1	4.59
O=[N+]([O-])c1cccc(-c2ccn[nH]2)c1	0.95
Clc1ccc(-c2n[nH]c3c2CCC3)cc1Cl	-3.59
Cc1ccc([N+](=O)[O-])cc1S(=O)(=O)N1CCCCC1C(=O)O (stereo unspecified)	11.7
COc1cccc(CN2CCN(C(=O)CC(C)C)CC2)c1	-2.21
O=C1CNC(=O)/C(=C/c2ccco2)N1	6.62
Cc1ccc(-n2c(C)cc(/C=N/Nc3ccc([N+](=O)[O-])cn3)c2C)cc1	-7.78
Cc1cc(/C=N/Nc2ccc([N+](=O)[O-])cn2)c(C)n1-c1ccccc1	9.51
Cc1ccnc2nc(C(=O)NCc3cccs3)nn12	-0.8
NS(=O)(=O)c1ccc(CCNC(=O)C2CCN(S(=O)(=O)c3c(Cl)cccc3Cl)CC2)cc1	1.28
Cc1cc(C)cc(N(CC(=O)Nc2ccccc2C(=O)N2CCOCC2)S(C)(=O)=O)c1	-5.57
CC#CCC(CC#CC)c1nc2ccccc2c(=O)n1N	-1.78
Cc1ccc(-c2noc(CCC(=O)NC3CCCc4ccccc43)n2)cc1 (stereo unspecified)	-3.35
